Unmarked numbers belong to inactive results. Inconclusive results are not listed. Where a call stands in place of a potency, no number is given. Active and inactive are the calls of the source. Calls follow the shape of the dose curve; as a rule, active = well fitted curve in the direction sought with a large enough effect; inconclusive = small, poorly fitted or top-dose-only effect, or another doubt; inactive = no such curve, though single readings can be large; an effect the other way counts as inactive or inconclusive.
What was measured:
[1] = biological target: Glutathione peroxidase 1 (Homo sapiens) (UniProt P07203); assay: Primary qHTS Assay for Inhibitors of Recombinant Selenoprotein Glutathione Peroxidase 1 (GPX1) (AID 1845191); also: nearly all actives have a fitted effect of over 65% in size
Glutathione peroxidase 1 (Homo sapiens), sequence (P07203 whole entry, looked up): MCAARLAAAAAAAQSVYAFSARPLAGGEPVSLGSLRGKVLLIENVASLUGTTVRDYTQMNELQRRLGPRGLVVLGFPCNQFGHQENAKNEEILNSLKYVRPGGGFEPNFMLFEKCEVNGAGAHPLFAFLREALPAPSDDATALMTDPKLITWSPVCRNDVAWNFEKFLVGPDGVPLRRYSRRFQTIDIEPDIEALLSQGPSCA
Outline: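 NADPH consumption tracked by fluorescence at 340/450 nm between t=0 and t=15 min, room temperature. Final mix: 10 nM GPX1, 100 nM glutathione reductase, 1 mM GSH, 0.5 mM NADPH, 0.5 mM cumene hydroperoxide, 0.01% BSA; 30 min compound–enzyme preincubation.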

[2] = biological target: Phospholipid hydroperoxide glutathione peroxidase GPX4 (Homo sapiens) (UniProt P36969); assay: Primary qHTS Assay for Inhibitors of Recombinant Selenoprotein Glutathione Peroxidase 4 (GPX4) (AID 1845192); also: nearly all actives have a fitted effect of over 65% in size; as to activity change, negative = inhibition: series mostly up to about 50 µM
Phospholipid hydroperoxide glutathione peroxidase GPX4 (Homo sapiens), sequence (P36969 whole entry, looked up): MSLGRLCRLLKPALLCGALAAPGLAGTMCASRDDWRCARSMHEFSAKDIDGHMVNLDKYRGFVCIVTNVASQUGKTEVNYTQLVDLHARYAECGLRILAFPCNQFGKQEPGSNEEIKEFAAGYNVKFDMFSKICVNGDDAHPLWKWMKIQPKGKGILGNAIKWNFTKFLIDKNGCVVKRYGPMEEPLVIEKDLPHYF
Outline: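 NADPH consumption followed by fluorescence at 340/450 nm, t=0 and after 15 min at room temperature. Reaction started with cumene hydroperoxide (0.5 mM final) after 30 min compound–GPX4 preincubation; final 200 nM GPX4, 100 nM GR, 1 mM GSH, 0.5 mM NADPH.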

[3] = biological target: Luciferin 4-monooxygenase (Photinus pyralis) (UniProt P08659); assay: Primary firefly luciferase (FLuc) qHTS assay for identification of artifact compounds. (AID 1845220); also: nearly all actives have a fitted effect of over 60% in size; as to activity change, negative = inhibition: series mostly up to about 54 µM
Outline: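 FLuc 10 nM; luciferin 10 uM; ATP 10 uM; Tris-acetate pH 7.6, Mg-acetate 10 mM; 15 min RT preincubation; 5 min reaction; luminescence.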

[4] = Primary fluorescence-based thiol-reactive (MSTI) qHTS assay for identification of artifact compounds. (AID 1845221); also: nearly all actives have a fitted effect of over 65% in size; also: potency is read from the fitted curve at half-maximal effect;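 as to activity change, negative = thiol reactive: series mostly up to about 54 µM; thiol-reactive compounds lower the probe fluorescence signal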
Outline: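 Probe: MSTI 4 uM, PBS pH 7.4, 2% DMSO. Incubation 1 h, RT, light-protected. Readout fluorescence 525/598 nm.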

[5] = system: Nanoluciferase (engineered Oplophorus gracilirostris luciferase); assay: Primary Nanoluciferase (NLuc) qHTS assay for identification of artifact compounds. (AID 1845222);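 also: NLuc secreted into diluted conditioned medium of S16 cells; series mostly up to about 54 µM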
Outline: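 NLuc from S16 cell medium (1:55) plus test compounds, 15 min, room temperature. Luminescence after Nano-Glo (1:100) addition, 5 min.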

[6] = Primary redox qHTS assay for identification of artifact compounds. (AID 1845223)
Outline: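 Redox-cycling detection via DTT (250 uM final) oxidation coupled to Amplex Red (25 uM)/HRP (250 mU/mL) in HBSS. 15 min preincubation plus 30 min after DTT, room temperature. Ex/Em 525/598 nm; 4-parameter Hill fit against DMSO and 10 uM DA3003.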

Row | SMILES | Potency [1] | Potency [2] | Potency [3] | Potency [4] | Potency [5] | Potency [6] | activity change, negative = inhibition [3] | activity change, negative = thiol reactive [4] | activity, negative = inhibition [5] | redox activity (% of DA3003) [6]
1 | COc1cc(N2CCC(O)CC2)ccc1Nc1nc(Nc2ccccc2S(=O)(=O)C(C)C)c2[nH]cnc2n1 | inactive | inactive | inactive | 1.68 µM (active) | inactive |  |  |  |  | 
2 | CC(=O)O[C@H]1C[C@H](OC(C)=O)[C@]2(C)[C@H](CC[C@@]34O[C@@H]3C3=C(C)C(=O)O[C@@H]3C[C@H]42)C1(C)C | inactive | inactive | inactive | inactive | inactive |  |  |  |  | 
3 | C=C1C(=O)O[C@@H]2C[C@@]3(C)C[C@@H](O)C[C@H](C)C3=C[C@H]12 | inactive | inactive | inactive | inactive | inactive |  |  |  |  | 
4 | NC(=O)CCCSc1nc(N)nc(-c2c(Cl)cc3c4c(cccc24)COC3)n1 | inactive | inactive | inactive | inactive | inactive | inactive |  |  |  | 
5 | Cc1cnn(-c2ccccc2)c1NC(=O)COCc1ccccc1 | inactive | inactive | inactive | inactive | inactive | inactive |  |  |  | 
6 | COC1CCN(C(=O)c2cc(Cc3n[nH]c(=O)c4ccccc34)ccc2F)CC1 | inactive | inactive | inactive | inactive | inactive | inactive |  |  |  | 
7 | C[C@@H](N[C@H]1CCCC[C@@H]1NC(=O)c1ccc(Cl)cc1)c1cccc2ccccc12 | inactive | inactive | inactive | inactive | inactive | inactive |  |  |  | 
8 | COC(=O)/C=C/C=C/C(=O)OC1C=C2COC(=O)C2(O)C2(C)CCCC(C)(C)C12 (stereo not drawn) | inactive | inactive | inactive | inactive | inactive |  |  |  |  | 
9 | COc1ccc(CCN(C)CCCOc2nsc(-c3ccccc3)n2)cc1OC | inactive | inactive | inactive | inactive | inactive |  |  |  |  | 
10 | CCCc1cc(C)[nH]c(=O)c1CNC(=O)c1cc(-c2ccnc(N3CCN(C)CC3)c2)cc2c1cnn2C(C)C | inactive | inactive | inactive | inactive | inactive |  |  |  |  | 
11 | Cc1cc2c(cc1N1C(=O)c3cccc4c(CCCO)ccc(c34)C1=O)n(C)c(=O)n2C | inactive | inactive | inactive | inactive | inactive |  |  |  |  | 
12 | CC(=O)O[C@@H]1CC2C(/C=C(\C)C(=O)[C@@]3(O)C[C@@H](C)[C@H](OC(=O)c4ccccc4)C3/C=C/1C)C2(C)C (stereo partly drawn) | inactive | inactive | inactive | inactive | inactive |  |  |  |  | 
13 | NS(=O)(=O)Nc1ncnc(OCCOc2ncc(Br)cn2)c1-c1ccc(Br)cc1 | inactive | inactive | inactive | inactive | inactive | inactive |  |  |  | 
14 | O=S1(=O)CCN(Cc2cc(NCC3CCOCC3)c3[nH]c(-c4ccccc4)cc3c2)CC1 | inactive | inactive | inactive | 1.19 µM (active) | inactive |  |  |  |  | 
15 | Nc1ncnc2c1nc(Cl)n2C1OC2COP(=O)(O)OC2C1O (stereo not drawn) | inactive | inactive | inactive | inactive | inactive |  |  |  |  | 
16 | C=C(C)C1CC(O)C(C)C12CC(O)C1(C)OC1C2O (stereo not drawn) | inactive | inactive | inactive | inactive | inactive |  |  |  |  | 
17 | COc1c(C)cnc(Cn2cc(C#CCC(C)(C)O)c3c(Cl)nc(N)nc32)c1C | inactive | inactive | inactive | inactive | inactive |  |  |  |  | 
18 | CC1(C)CCCC2(C)C1C(=O)C=C(C(=O)O)C2(O)C(=O)O (stereo not drawn) | inactive | inactive | inactive | 9.47 µM (active) | inactive |  |  |  |  | 
19 | CC(C)C[C@H](C(=O)O)c1cc(-c2ccc(C(F)(F)F)cc2)cc(-c2ccc(C(F)(F)F)cc2)c1 | inactive | inactive | inactive | inactive | inactive | inactive |  |  |  | 

Row | SMILES | Potency [1] | Potency [2] | Potency [3] | Potency [4] | Potency [5] | Potency [6] | activity change, negative = inhibition [3] | activity change, negative = thiol reactive [4] | activity, negative = inhibition [5] | redox activity (% of DA3003) [6]
20 | C/C=C(\C)C(=O)OC1C[C@@]2(COC(C)=O)O[C@H]2/C=C\[C@@]2(C)O[C@@H]2[C@H]2OC(=O)C(COC(C)=O)=C12 (stereo partly drawn) | inactive | inactive | inactive | 13 µM (active) | inactive |  |  |  |  | 
21 | CC(=O)O[C@@H]1[C@@H](O)[C@H](O[C@@H]2[C@@H](O)[C@@H](O)[C@H](O[C@H]3[C@H](O[C@H]4[C@H](O[C@H]5CC[C@@]6(C)C(CC[C@]7(C)C6CC=C6[C@@H]8CC(C)(C)CC[C@]8(C(=O)O)CC[C@]67C)[C@]5(C)CO)O[C@H](CO)[C@@H](O)[C@@H]4O)OC[C@@H](O)[C@@H]3O)O[C@H]2C)OC[C@H]1O (stereo partly drawn) | inactive | inactive |  |  |  |  | -4.72% [at 11.6 µM] | 377% [at 11.5 µM] | 1.48% [at 11.6 µM] | 0.129% [at 11.5 µM]
22 | O=C(c1ccccc1)c1c(O)cc(O)cc1O[C@@H]1O[C@H](CO)[C@@H](O)[C@H](O)[C@H]1O | inactive | inactive | inactive | 13.1 µM (active) | inactive |  |  |  |  | 
23 | CC(=O)OC1CC2(C)C(CCC(C)C23Cc2c(O)cc(CO)c(C=O)c2O3)C(C)(C)C1O (stereo not drawn) | inactive | inactive | inactive | inactive | inactive |  |  |  |  | 
24 | Nc1nc(O)c(C2=C3C(=Nc4ccccc43)C(=O)NCC2)[nH]1 | inactive | inactive | inactive | inactive | inactive |  |  |  |  | 
25 | CCCCNc1ncc(C(=O)NCc2ccc(-n3ccnc3)cc2)c(NC2CCC(O)CC2)n1 (stereo not drawn) | inactive | inactive | inactive | inactive | inactive | inactive |  |  |  | 
26 | O=C(C1CCCCC1)N(CCN1CCN(c2ccccc2O)CC1)c1ccccn1 | inactive | inactive | inactive | inactive | inactive |  |  |  |  | 
27 | CCc1cc(C(N)=O)ccc1-n1nc(C(C)C)c2c(-n3cnc(-c4cnn(C)c4)c3)ccnc21 | inactive | inactive | inactive | inactive | inactive |  |  |  |  | 
28 | CC(=O)OC1CC(C)(C(=O)O)CC2C3=CC(=O)C4C5(C)CCC(OC6OC(C(=O)O)C(O)C(O)C6OC6OC(C(=O)O)C(O)C(O)C6O)C(C)(C)C5CCC4(C)C3(C)CCC12C (stereo not drawn) | inactive | inactive |  |  |  |  | -10.2% [at 11.6 µM] | 9.23% [at 11.5 µM] | -14.5% [at 11.6 µM] | 5.43% [at 11.5 µM]
29 | COc1ccc(CCc2nc3c(C)c(-c4c(C)noc4C)c(C)cc3n2CCN2CCOCC2)cc1 | inactive | inactive | inactive | inactive | inactive |  |  |  |  | 
30 | Cc1c(C2=CCN(C(=O)N(C)C(C)C)CC2)nnn1-c1cccnc1F | inactive | inactive | inactive | inactive | inactive | inactive |  |  |  | 
31 | CC(C)NC(=O)N1CC[C@H](N=C2Nc3cc(F)ccc3N(CC(F)F)c3ccc(Cl)cc32)C1 | inactive | inactive |  |  |  |  | 1.25% [at 11.6 µM] | 70.3% [at 11.5 µM] | 1.94% [at 11.6 µM] | 12.5% [at 11.5 µM]
32 | CC(=O)C=C=C1C(C)(C)CC(O)CC1(C)O[C@@H]1O[C@H](CO[C@H]2OC[C@](O)(CO)[C@H]2O)[C@@H](O)[C@H](O)[C@H]1O (stereo partly drawn) | inactive | inactive | inactive | 5.19 µM (active) | inactive | inactive |  |  |  | 
33 | NS(=O)(=O)c1ccc(NC(=O)Nc2ccc(F)cc2)cc1 | inactive | inactive | inactive | inactive | inactive | inactive |  |  |  | 
34 | O=c1[nH]c2cccc(N3CCN(Cc4ccc(-c5ccccc5)cc4)CC3)c2o1 | inactive | inactive | inactive | inactive | inactive | inactive |  |  |  | 
35 | CC(=O)NC(C(=O)O[C@H]1CCC(C)(C)[C@@H]2CC=C3C(=O)OCC3(O)[C@@]12C)C(C)C (stereo partly drawn) | inactive | inactive | inactive | inactive | inactive | inactive |  |  |  | 
36 | COc1ccc2[nH]c(=O)c3c(c2c1)OC(C)(C)C=C3 | inactive | inactive | inactive | inactive | inactive | inactive |  |  |  | 
37 | CS/C=C/C(=O)O[C@@H]1CCC2=CC(=O)C(=C(C)C)C[C@]2(C)[C@H]1C | inactive | inactive | inactive | inactive | inactive | inactive |  |  |  | 
38 | COC(=O)CC(O)CC(O)/C=C/c1c(C)ccc2c1C(OC(C)=O)CC(C)C2 (stereo not drawn) | inactive | inactive | inactive | inactive | inactive | inactive |  |  |  | 
